Source: PubChem BioAssay AID1645852 (National Center for Advancing Translational Sciences (NCATS), 2021)
Screen size: about 1,200 compounds; about 160 (13%) were called active. Another 31% or so got no clear call; they are omitted. The list is a sample of the results. A number with no mark means an inactive call. The call rests on the fitted dose curve; in most records, active means well fitted inhibition curve with a large enough effect; inconclusive means small, poorly fitted or top-dose-only effect; inactive means no such curve, though single readings can be large or run the other way.
Further: nearly all actives have a fitted effect of over 65% in size.
On the % scale 0 is the no-effect control and ±100 the full control effect; potency means the concentration at half of the fitted maximal effect.

These molecules were tested against Inositol hexakisphosphate kinase 1 (Homo sapiens) (UniProt Q92551) (assay: Confirmatory qHTS assay for small molecule inhibitors of Inositol hexaphosphate kinase 1 (IP6K1)). Details: recombinant IP6K1 kinase, ADP-Glo luminescence, 2 h; series mostly up to 49 µM; activity change, negative = inhibition: at the top concentration.
Inositol hexakisphosphate kinase 1 (Homo sapiens), sequence (Q92551 whole entry, looked up): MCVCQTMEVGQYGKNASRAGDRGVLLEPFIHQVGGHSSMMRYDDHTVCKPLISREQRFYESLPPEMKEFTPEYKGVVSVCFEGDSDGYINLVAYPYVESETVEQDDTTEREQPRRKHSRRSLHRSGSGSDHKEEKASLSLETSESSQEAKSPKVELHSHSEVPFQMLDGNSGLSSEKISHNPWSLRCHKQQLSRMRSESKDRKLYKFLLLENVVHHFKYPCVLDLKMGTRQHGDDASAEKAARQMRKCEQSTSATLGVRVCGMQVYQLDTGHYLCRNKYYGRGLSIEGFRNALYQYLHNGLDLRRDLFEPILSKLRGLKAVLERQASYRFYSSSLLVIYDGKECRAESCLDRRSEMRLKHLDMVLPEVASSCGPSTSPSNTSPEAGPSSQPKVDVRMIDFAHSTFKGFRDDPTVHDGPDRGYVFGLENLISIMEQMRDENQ
Text: Assay Provider: Huijun Wei, M.S., Ph.D. School of Medicine, Johns Hopkins University, Baltimore, MD Inositol hexakisphosphate kinases (IP6Ks) catalyze pyrophosphorylation of inositol hexakisphosphate (IP6) into inositol 5-diphospho-1,2,3,4,6-pentakisphosphate (IP7), which is involved in numerous areas of cell physiology including glucose homeostasis, blood coagulation and neurological development. Inhibition of IP6Ks may be effective for the treatment of Type II diabetes, thrombosis, and psychiatric disorders. We performed a quantitative high throughput screen (qHTS) of 158,410 compounds for IP6K1 inhibitors using ankinase activity ADP-Glo Max assay. […] Medicinal chemistry SAR efforts in three chemical series identified potent IP6K1 inhibitors, which were further validated in an orthogonal LC-MS IP7 analysis.
PROTOCOL TABLE SEQUENCE No. (e.g., 1, 2, 3, etc.); […] (e.g., Cells, Incubation, Reagent, etc.); VALUE and DESCRIPTION. 1. Reagent, 3 uL of 1.3 mM ATP and 130 uM IP6 mixture in assay buffer was dispensed to a white, 1536-well assay plate. 2. Compound, 23 nL of compounds of the top two doses (57.5 uM and 19.1 uM final concentration) of the libraries were dispensed into the mixture using the Kalypsis pintool. 3. Reagent, 1 uL of 2.4 uM IP6K1 was dispensed to the assay plates. 4. Incubation, 2 hr incubation at room temperature. 5. Reagent, 2 uL of ADP-Glo reagent was added to the wells. 6. Incubation, 1 hr incubation at room temperature. 7. Reagent, 4 uL or ADP-Glo substate was added to the wells. 8. Incubation, 45 min incubation at room temperature. 9. Detection, luminescence signal was detected using the ViewLux microplate imager (PerkinElmer).
With `CCOC(=O)c1cc2c(=O)n3ccccc3nc2n(Cc2ccco2)c1=NC(=O)c1ccc(F)cc1` the “activity change, negative = inhibition” value was -13%.
`O=C(OCCN1CCOCC1)c1cccnc1Nc1cccc(C(F)(F)F)c1` was tested, and the “activity change, negative = inhibition” value was -19.8%.
For `Cc1ccc(-c2onc(C)c2C)cc1S(=O)(=O)Nc1ccccn1`, the “activity change, negative = inhibition” value was -5.89%.
With `C#C[C@]1(O)CC[C@H]2[C@@H]3CCC4=C/C(=N/O)CC[C@@H]4[C@H]3CC[C@@]21CC` the Potency was 1.84 µM (active).
`O=c1ncn(Cc2ccccc2)c2ccc(-c3ccoc3)nc12` was tested, and the “activity change, negative = inhibition” value was -9.81%.
In the case of `Cc1cc(C)c(/C=C2\C(=O)Nc3ccccc32)[nH]1`, the “activity change, negative = inhibition” value is reported as -5.46%.
`CC1=C(C(=O)Nc2ccccc2Cl)C(c2cccs2)n2ncnc2N1` (centres undefined) was tested, and the “activity change, negative = inhibition” value was -29.2%.
With `Cc1ccc2c(c1)N(CC(=O)NCCCN1CCCCC1)C(=O)c1cccnc1O2` the “activity change, negative = inhibition” value was -8.72%.
With `CCc1ccccc1N1CC(c2nc3ccccc3n2CCCCOc2ccccc2)CC1=O` (centres undefined) the “activity change, negative = inhibition” value was -0.175%.
`CCCS(=O)(=O)c1ncc(Cl)c(C(=O)Nc2scc(-c3ccccc3)c2C(=O)OCC)n1` was tested, and the “activity change, negative = inhibition” value was -6.72%.
`CCOc1ccccc1NC(=O)C1CCCN(S(=O)(=O)c2cn(C)cn2)C1` (centres undefined) was tested, and the “activity change, negative = inhibition” value was -14.5%.
`COc1ccc(C2Cn3nnc(C(=O)N4CCN(C(=O)c5ccc(C)cc5C)CC4)c3CO2)cc1` (centres undefined) was tested, and the “activity change, negative = inhibition” value was 4.29%.
`O=c1cc(-c2cccnc2)oc2c(-c3ccccc3O)nccc12` was tested, and the “activity change, negative = inhibition” value was -25.6%.
With `COc1ccccc1N1CCN(S(=O)(=O)CCNC(=O)COc2ccc(F)cc2)CC1` the “activity change, negative = inhibition” value was 0.724%.
In the case of `CCOc1cccc2c1N[C@@H](c1ccc(C(=O)O)cc1)[C@H]1CC=C[C@@H]21`, the Potency is reported as 20.6 µM (active).
For `Cc1ccc(CNC(=O)CCc2c(C)nc3c(c(C)nn3-c3ccccc3)c2C)cc1`, the “activity change, negative = inhibition” value was -6.31%.
For `COc1cc(NC(=O)Nc2cccc(CNC(=O)O[C@H]3CCOC3)c2)ccc1-c1cnco1`, the Potency was 8.2 µM (active).
With `CO[C@H]1C=CO[C@@]2(C)Oc3c(C)c(O)c4c(O)c(c(/C=N/N5CCN(C)CC5)c(O)c4c3C2=O)NC(=O)/C(C)=C\C=C[C@H](C)[C@H](O)[C@@H](C)[C@@H](O)[C@@H](C)[C@H](OC(C)=O)[C@@H]1C` the “activity change, negative = inhibition” value was -21.3%.
For `C(=C\c1ccccc1)/CN1CCN(c2nccc(-c3cccnc3)n2)CC1`, the “activity change, negative = inhibition” value was -13.6%.
In the case of `CC1(C)CN(C(=O)c2ccc(-c3cccc4nc(NC(=O)C5CC5)nn34)cc2)C1`, the “activity change, negative = inhibition” value is reported as 7.31%.
In the case of `Cc1ccc(NC(=O)c2cc(S(=O)(=O)NCCC3=CCCCC3)ccc2F)cc1C`, the “activity change, negative = inhibition” value is reported as 4.86%.
For `CCOc1ncccc1C(=O)N1CCN(Cc2ccccc2)CC(O)C1` (centres undefined), the “activity change, negative = inhibition” value was -4.84%.
`CCOC(=O)c1ccc(CSc2nnc3cc(C)c4ccccc4n23)cc1` was tested, and the “activity change, negative = inhibition” value was -13%.
`CC(C)(C)OC(=O)N1CCC(c2c(C(=O)N3CCc4ccccc4C3)cnn2-c2ccc(F)cc2)CC1` was tested, and the “activity change, negative = inhibition” value was 4.4%.
For `Cc1ccc(-c2nnc3ccc(-c4ccoc4)nn23)nc1`, the “activity change, negative = inhibition” value was 0.0128% [at 92.2 µM].
In the case of `Cc1ccc(-c2cc(C(=O)Oc3ccccc3Cl)no2)cc1C`, the “activity change, negative = inhibition” value is reported as 30.1%.
For `COc1ccc2ncc3c(-c4ccc(C)c(C)c4)nn(CC(=O)NC4CCCC4)c3c2c1`, the “activity change, negative = inhibition” value was 26.6%.
With `O=c1c2ccccc2n(Cc2cccc(Cl)c2)c(=O)n1Cc1ccccc1` the “activity change, negative = inhibition” value was -4.11%.
In the case of `CCOC(=O)c1ccc(NC(=O)CCS(=O)(=O)c2ccc(C)cc2)cc1`, the “activity change, negative = inhibition” value is reported as -10.6%.
In the case of `CN(C)[C@@H]1C(=O)C(C(N)=O)=C(O)[C@@]2(O)C(=O)C3=C(O)c4c(O)ccc(Cl)c4[C@@H](O)[C@H]3C[C@@H]12`, the “activity change, negative = inhibition” value is reported as -16.3%.
For `Cc1ccncc1C(=O)N1CCC2(CC1)CC(c1ccccc1)C(=O)N2C` (centres undefined), the “activity change, negative = inhibition” value was -13.6%.
In the case of `COc1c(C)cnc(CN(C)C(=O)C2CC(=O)N(C3CCCC3)C2)c1C` (centres undefined), the “activity change, negative = inhibition” value is reported as 0.975%.
In the case of `Cc1cccc(C(=O)N2CCC3(CC2)CC(c2ccccc2)CN(C)C3)n1` (centres undefined), the “activity change, negative = inhibition” value is reported as -16.6%.
For `CCc1ccccc1N1C(=O)CN(S(=O)(=O)CC)CC1(C)C(=O)NC1CCCCC1` (centres undefined), the “activity change, negative = inhibition” value was 22.6%.
